# Measured values as given in PubChem BioAssay (NCATS).
# Active and inactive are the calls of the source. The call rests on the fitted dose curve; in most records, active means well fitted inhibition curve with a large enough effect; inconclusive means small, poorly fitted or top-dose-only effect; inactive means flat fitted curve, though single readings scatter.
# Target: DNA dC->dU-editing enzyme APOBEC-3G (Homo sapiens) (UniProt Q9HC16)
# Experiment: qHTS for inhibitors of Vif-A3G interactions: Validation (AID 588379)
# Details: Vif-A3G protein interaction assay; series mostly up to 46.1 µM
# From the text: The recent discovery and characterization of host restriction factors, which provide a potent defense to invading retroviruses, has provided new targets for antiviral drug development. APOBEC3G (A3G) and APOBEC3F (A3F) are potent cytidine deaminases that block HIV-1 replication; HIV-1 expresses the Vif protein, which counteracts A3G and A3F by binding to them and inducing their proteasomal degradation.
# The Vif-A3G and Vif-A3F interactions provide two potential targets for development of small molecules which can interfere with the ability of Vif to degrade A3G or A3F. […] To identify inhibitors that can interfere with Vif mediated degradation of A3G and A3F, we have developed Hela cell lines that stably express A3G or A3F tagged with eYFP at the C-terminal end (A3G-eYFP or A3F-eYFP, respectively) and Vif. In the absence of an inhibitor, Vif induces degradation of A3G-eYFP and A3F-eYFP, and the cells are not fluorescent. In the presence of an inhibitor, it is expected that Vif will be unable to degrade A3G-eYFP and/or A3F-eYFP, resulting in an increase in yellow fluorescence. In this assays Vif A3G was screened against the Molecular Library Small Molecile Repository (MLSMR).
# NIH Chemical Genomics Center [NCGC]
# NIH Molecular Libraries Probe Centers Network [MLPCN]
# Assay Submitter (PI): Vinay Pathak, National Cancer Institute
# 5 uL of 700 cells/well of A3G-YFP cells are dispensed into black, clear bottom plates. The plates are incubated overnight at 37 deg C. 23 nL of compounds are added by pintool. The plates are incubated overnight at 37 deg C and then read on the TTP Acumen (Ex 488/ Em 500-530).
# DNA dC->dU-editing enzyme APOBEC-3G (Homo sapiens), sequence (Q9HC16 whole entry, looked up): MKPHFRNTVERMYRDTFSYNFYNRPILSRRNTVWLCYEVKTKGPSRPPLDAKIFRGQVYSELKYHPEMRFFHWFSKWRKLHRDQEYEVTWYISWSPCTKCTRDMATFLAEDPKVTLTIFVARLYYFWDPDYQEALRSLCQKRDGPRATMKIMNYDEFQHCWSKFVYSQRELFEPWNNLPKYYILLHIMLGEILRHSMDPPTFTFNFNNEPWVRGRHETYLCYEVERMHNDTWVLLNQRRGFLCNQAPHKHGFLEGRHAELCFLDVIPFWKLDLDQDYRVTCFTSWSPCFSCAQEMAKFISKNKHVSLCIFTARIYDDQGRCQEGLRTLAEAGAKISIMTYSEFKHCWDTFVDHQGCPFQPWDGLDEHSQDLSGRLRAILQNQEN
row,Structure (SMILES),outcome
1,CN1CCc2cccc3c2[C@H]1Cc1ccc(O)c(O)c1-3,inactive
2,Cl/C(=C\n1cncn1)c1ccc(Cl)cc1Cl,inactive
3,CC(C)(C)NC[C@H](O)COc1nsnc1N1CCOCC1,inactive
4,CN(C)CCC[C@@]1(c2ccc(F)cc2)OCc2cc(C#N)ccc21,inactive
5,CNCCCCOc1ccccc1Cc1ccccc1,inactive
6,CO[C@]12C[C@@H](COC(=O)c3cncc(Br)c3)CN(C)[C@@H]1Cc1cn(C)c3cccc2c13,inactive
7,Cc1ncc(CO)c(C=O)c1O,inactive
8,CN1CCC[C@@H]1CCO[C@](C)(c1ccccc1)c1ccc(Cl)cc1,inactive
9,O=C(c1ccc(F)cc1)C1CCN(CCn2c(=S)[nH]c3ccccc3c2=O)CC1,inactive
10,COc1ccccc1N1CCN(CCCCNC(=O)c2ccc(-c3ccc(C(C)=O)cc3)cc2)CC1,inactive
11,O=c1[nH]c(=O)n([C@H]2C[C@H](O)[C@@H](CO)O2)cc1F,inactive
12,CN=C(N)NCCC[C@H](N)C(=O)O,inactive
